These results are taken from PubChem BioAssay (EPA / NIEHS).

Assay [1] is described as follows: ATG_CRE_CIS: Attagene CIS-FACTORIAL HepG2 Assay for human cAMP Responsive Element (CRE) binding protein 3 (AID 2282926). The settings on record: HepG2 CRE cis-reporter, Attagene multiplexed mRNA; actives raise or lower the signal. Put shortly: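 Capillary electrophoresis of 6-FAM-labelled, HpaI-digested PCR products quantified reporter transcripts. These came from HepG2 transiently transfected with cis-element reporters and exposed to test chemicals for 24 hours, with DMSO defining baseline activity.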

The target of assay [2] is CCAAT/enhancer-binding protein beta (Homo sapiens) (UniProt P17676). Briefly: ATG_C_EBP_CIS: Attagene CIS-FACTORIAL HepG2 Assay for human CCAAT/Enhancer Binding Protein (C/EBP) beta (AID 2282927). The settings on record: HepG2 Attagene cis-factorial transcription factor reporter; actives raise or lower the signal. Put shortly: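 Endogenous transcription factor activity in human liver HepG2 cells is inferred from induction of a CEBPB-linked reporter mRNA. Exposure lasts 24 h; activity is fitted in both directions relative to DMSO.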

Assay [3] can be described thus: ATG_CMV_CIS: Attagene CIS-FACTORIAL HepG2 Assay for human CMV (Internal Marker) (AID 2282928).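 Note: endpoint acts as a background internal control marker rather than a target.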 The following applies: HepG2 CMV promoter reporter, transcription factor profiling; actives raise or lower the signal. Put shortly: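 24 h chemical treatment, HepG2 with transient multi-reporter transfection; RNA → oligo(dT) RT → PCR → 6-FAM extension → HpaI digest → CE fluorescence. Bidirectional fit, DMSO negative control.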

Assay [4] in a line: ATG_DR4_LXR_CIS: Attagene CIS-FACTORIAL HepG2 Assay for human Liver X Receptor (LXR), DR4 submotif (AID 2282929). The settings on record: HepG2 Attagene DR4 cis-reporter, mRNA transcription; actives raise or lower the signal. Put shortly:
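Cells were transfected with multiple reporter transcription units, exposed to chemicals for 24 hours, then lysed for RNA. Reporter mRNA induction was measured by RT-PCR with capillary electrophoresis detection and fitted in both directions relative to DMSO.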

Assay [5] has as its target Aryl hydrocarbon receptor (Homo sapiens) (UniProt P35869). In words: ATG_Ahr_CIS: Attagene CIS-FACTORIAL HepG2 Assay for human Aryl Hydrocarbon Receptor (Ahr) (AID 2282930). The following applies: HepG2 AhR cis-factorial reporter transcription; actives raise or lower the signal. Put shortly:
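Transient MRTU transfection of HepG2 → 24 h compound exposure → total RNA, oligo(dT) RT → PCR, 6-FAM extension, HpaI cut → CE fluorescence. DMSO = baseline; bidirectional curve fit.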

Assay [6] in a line: ATG_AP_1_CIS: Attagene CIS-FACTORIAL HepG2 Assay for human Activator Protein 1 (AP-1) (AID 2282931). The settings on record: HepG2 Attagene cis-factorial AP-1 reporter mRNA; actives raise or lower the signal. The method, boiled down: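 Endogenous transcription-factor activity in human HepG2 liver cells is read through a cis-promoter reporter transcript, sampled 24 h after dosing. Detection uses RT-PCR with capillary electrophoresis; values come from bidirectional fitting relative to DMSO.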

The nature of assay [7]: ATG_AP_2_CIS: Attagene CIS-FACTORIAL HepG2 Assay for human Activator Protein 2 (AP-2) (AID 2282932). The settings on record: HepG2 AP-2 cis-reporter, Attagene transcription factor profiling; actives raise or lower the signal. Put shortly:
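Transiently transfected HepG2 cells are exposed to chemical for 24 h. Reporter transcripts are then measured as fluorescence following RT-PCR and capillary separation, and gain- or loss-of-signal is fitted relative to DMSO.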

Assay [8] is described as follows: ATG_BRE_CIS: Attagene CIS-FACTORIAL HepG2 Assay for human Bone Morphogenetic Protein (BMP) Response Element (BRE) (AID 2282933). The settings on record: HepG2 BMP response element reporter, Attagene transcription factor profiling; actives raise or lower the signal. Put shortly: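 Fluorescence-labelled reporter cDNA fragments, separated by capillary electrophoresis, gave the signal for this component of a 52-readout multiplex. HepG2 cells were transfected, exposed to chemicals for 24 h, and compared with DMSO using bidirectional fitting.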

Assay [9] addresses Transcription factor E2F1 (Homo sapiens) (UniProt Q01094). In words: ATG_E2F_CIS: Attagene CIS-FACTORIAL HepG2 Assay for human E2F Transcription Factor 1 (AID 2282935). The following applies: HepG2 Attagene cis-reporter, E2F reporter RNA transcripts; actives raise or lower the signal. Put shortly: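 Fluorescent RT-PCR products, digested with HpaI for 2 h at 37 C, are separated by capillary electrophoresis. Source RNA comes from transfected HepG2 cultures treated for 24 h.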

Assay [10] is described as follows: ATG_E_Box_CIS: Attagene CIS-FACTORIAL HepG2 Assay for human Enhancer Box (E-box) (AID 2282936). The settings on record: HepG2 E-box cis-reporter transcription, actives raise or lower the signal. The method, boiled down:
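Fluorescent reporter fragments separated by capillary electrophoresis gave the signal; mRNA came from HepG2 cells transfected with cis-element reporters and treated 24 h. Curves fitted bidirectionally relative to DMSO controls.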

Assay [11] in a line: ATG_M_61_CIS: Attagene CIS-FACTORIAL HepG2 Assay for M61 Transcription Factor (Internal Marker) (AID 2282937). The settings on record: HepG2 Attagene CIS-FACTORIAL M61 internal marker reporter; actives raise or lower the signal. The method, boiled down: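 Cells were transfected with reporter units under cis-regulatory promoters, treated with chemicals for 24 h, then lysed for RNA. Reporter transcripts were quantified by RT-PCR and capillary electrophoresis, and activity was fitted bidirectionally against DMSO.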

The nature of assay [12]: ATG_EGR_CIS: Attagene CIS-FACTORIAL HepG2 Assay for human Early Growth Response 1 (EGR1) (AID 2282938). The settings on record: HepG2 Attagene CIS-FACTORIAL EGR reporter mRNA; actives raise or lower the signal. The method, boiled down: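 Endogenous TF activity in HepG2 liver cells was gauged through cis-promoter reporter constructs transiently transfected. After 24 h dosing, reporter mRNA was quantified by RT-PCR and capillary electrophoresis, and curves fitted in both directions versus DMSO.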

Assay [13] is described as follows: ATG_M_19_CIS: Attagene CIS-FACTORIAL HepG2 Assay for M19 Transcription Factor (Internal Marker) (AID 2282939). The following applies: HepG2 Attagene CIS-FACTORIAL M19 internal marker reporter; actives raise or lower the signal. Put shortly:
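HepG2, MRTU transient transfection, 24 h dosing. Total RNA → RT-PCR → 6-FAM primer extension → HpaI digest → CE fluorescence. Bidirectional curve fit, DMSO negative control.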

Assay [14] in a line: ATG_Ets_CIS: Attagene CIS-FACTORIAL HepG2 Assay for human Erythroblast Transformation Specific (ETS) (AID 2282941). The following applies: HepG2 ETS cis-reporter transcription, actives raise or lower the signal. Put shortly:
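Cis-regulated reporter mRNA induction in HepG2 (transient transfection), 24 h exposure, RT-PCR plus capillary electrophoresis detection; DMSO serves as negative control and baseline.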

In assay [15] the target is Hepatocyte nuclear factor 3-beta (Homo sapiens) (UniProt Q9Y261). Briefly: ATG_FoxA2_CIS: Attagene CIS-FACTORIAL HepG2 Assay for human Forkhead box A2 (FOXA2) (AID 2282942). The following applies: HepG2 cis-reporter transcription factor activity, 24 h; actives raise or lower the signal. Put shortly:
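Endogenous transcription factor activity was read in HepG2 cells carrying transiently transfected cis-promoter reporter units. After 24 h dosing, reporter mRNA was quantified by RT-PCR and capillary electrophoresis, and values fitted bidirectionally versus DMSO.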

Assay [16] can be described thus: ATG_FoxO_CIS: Attagene CIS-FACTORIAL HepG2 Assay for human Forkhead box O (FoxO) (AID 2282943). The following applies: HepG2 Attagene cis-reporter, FoxO element, mRNA; actives raise or lower the signal. The method, boiled down: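 HepG2, transient MRTU transfection (cis element, endogenous TFs). Dose 24 h. TriZol RNA → oligo(dT) RT → PCR → 6-FAM primer extension → HpaI cut → CE. Gain/loss vs DMSO.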

The nature of assay [17]: ATG_GATA_CIS: Attagene CIS-FACTORIAL HepG2 Assay for human GATA Binding Protein (AID 2282944). The settings on record: HepG2 GATA cis-element reporter, Attagene multiplex mRNA; actives raise or lower the signal. The method, boiled down:
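Cells: HepG2, transiently transfected with cis-regulated reporter transcription units. Exposure: 24 h. Detection: RT-PCR plus capillary electrophoresis of FAM-labeled fragments. Analysis: bidirectional, DMSO as baseline.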

The nature of assay [18]: ATG_GLI_CIS: Attagene CIS-FACTORIAL HepG2 Assay for human Zinc Finger Protein GLI1 (AID 2282945). The following applies: HepG2, Attagene cis-factorial reporter mRNA, GLI element; actives raise or lower the signal. Put shortly:
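Bidirectional curve fits relative to DMSO, using reporter mRNA levels from RT-PCR plus capillary electrophoresis. Cells were HepG2 transiently carrying cis-regulated reporter constructs, harvested 24 h after dosing.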

In assay [19] the target is Bile acid receptor (Homo sapiens) (UniProt Q96RI1). Briefly: ATG_IR1_CIS: Attagene CIS-FACTORIAL HepG2 Assay for human Nuclear Receptor Subfamily 1 Group H Member 4 (NR1H4), IR1 submotif (AID 2282946). The following applies: IR1 reporter transcription, actives raise or lower the signal. The method, boiled down: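 HepG2 cells transiently transfected with multiplexed cis-element reporter units read endogenous transcription factor activity. After 24 h compound exposure, reporter mRNA was quantified by RT-PCR, fluorescent labelling, HpaI digestion and capillary electrophoresis; bidirectional fitting versus DMSO baseline.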

A short description of assay [20]: ATG_ERE_CIS: Attagene CIS-FACTORIAL HepG2 Assay for Estrogen Response Element (ERE) (AID 2282940). The settings on record: HepG2 ERE cis-reporter, Attagene RNA transcript; actives raise or lower the signal. The method, boiled down:
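After a 24 h chemical treatment, RNA from reporter-transfected HepG2 cells is reverse-transcribed, PCR-amplified and fluorescently labelled. Fragments separated by capillary electrophoresis give reporter signal; DMSO serves as negative control.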

SMILES strings stand for the structures. Several values for one entry are separate records, joined by “and”; a condition that tells them apart may be missing. Identical values can stand only once. Where a structure was tested more than once in an assay, its records may differ in their call. Activity calls are given as the source filed them. Rule for the calls: active = hit-call score of the fitted dose curve at least 0.9, where 1 is the maximum; inactive = score below 0.9.

Sequence of Aryl hydrocarbon receptor (Homo sapiens) (P35869 whole entry, looked up): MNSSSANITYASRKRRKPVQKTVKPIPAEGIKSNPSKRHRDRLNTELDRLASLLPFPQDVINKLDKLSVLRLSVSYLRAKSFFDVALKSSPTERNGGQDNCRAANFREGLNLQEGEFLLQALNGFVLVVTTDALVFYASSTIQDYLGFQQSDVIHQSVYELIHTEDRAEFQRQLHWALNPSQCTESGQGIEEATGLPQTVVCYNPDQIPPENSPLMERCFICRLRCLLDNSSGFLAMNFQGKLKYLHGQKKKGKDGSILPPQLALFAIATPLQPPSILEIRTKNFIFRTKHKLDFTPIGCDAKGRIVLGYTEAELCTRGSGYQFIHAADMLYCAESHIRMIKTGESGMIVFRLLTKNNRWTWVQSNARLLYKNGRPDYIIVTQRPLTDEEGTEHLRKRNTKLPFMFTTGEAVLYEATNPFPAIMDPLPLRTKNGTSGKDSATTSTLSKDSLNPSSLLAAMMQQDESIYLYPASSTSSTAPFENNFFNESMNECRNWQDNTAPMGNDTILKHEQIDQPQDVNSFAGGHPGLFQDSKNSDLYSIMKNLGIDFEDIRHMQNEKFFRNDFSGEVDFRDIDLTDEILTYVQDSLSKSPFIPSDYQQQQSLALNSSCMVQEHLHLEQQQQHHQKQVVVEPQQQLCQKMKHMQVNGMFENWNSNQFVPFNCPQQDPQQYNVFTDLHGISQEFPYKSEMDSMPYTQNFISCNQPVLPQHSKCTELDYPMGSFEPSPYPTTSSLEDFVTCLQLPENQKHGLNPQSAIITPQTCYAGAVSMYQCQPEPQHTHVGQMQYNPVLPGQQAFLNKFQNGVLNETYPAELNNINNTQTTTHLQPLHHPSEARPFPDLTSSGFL
Sequence of CCAAT/enhancer-binding protein beta (Homo sapiens) (P17676 whole entry, looked up): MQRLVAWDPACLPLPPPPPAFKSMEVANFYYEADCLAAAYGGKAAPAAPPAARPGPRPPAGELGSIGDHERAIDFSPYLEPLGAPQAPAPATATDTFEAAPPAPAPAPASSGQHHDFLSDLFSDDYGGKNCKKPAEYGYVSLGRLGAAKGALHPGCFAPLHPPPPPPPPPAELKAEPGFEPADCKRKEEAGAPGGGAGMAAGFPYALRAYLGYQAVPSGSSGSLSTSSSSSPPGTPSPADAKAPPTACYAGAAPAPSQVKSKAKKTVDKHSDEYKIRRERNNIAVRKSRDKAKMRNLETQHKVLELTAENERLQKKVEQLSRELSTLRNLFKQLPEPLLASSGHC
Sequence of Transcription factor E2F1 (Homo sapiens) (Q01094 whole entry, looked up): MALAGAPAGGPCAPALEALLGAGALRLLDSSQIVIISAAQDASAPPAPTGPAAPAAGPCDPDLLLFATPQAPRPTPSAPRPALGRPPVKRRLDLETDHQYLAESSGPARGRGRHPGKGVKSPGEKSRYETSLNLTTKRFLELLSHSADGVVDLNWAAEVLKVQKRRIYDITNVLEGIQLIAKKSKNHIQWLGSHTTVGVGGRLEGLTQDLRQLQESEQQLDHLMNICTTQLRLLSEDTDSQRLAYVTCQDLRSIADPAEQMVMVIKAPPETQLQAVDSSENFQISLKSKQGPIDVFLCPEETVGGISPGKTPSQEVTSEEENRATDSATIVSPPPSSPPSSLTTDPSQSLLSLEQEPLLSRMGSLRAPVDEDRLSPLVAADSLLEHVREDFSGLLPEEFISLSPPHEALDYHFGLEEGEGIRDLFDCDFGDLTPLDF
Sequence of Bile acid receptor (Homo sapiens) (Q96RI1 whole entry, looked up): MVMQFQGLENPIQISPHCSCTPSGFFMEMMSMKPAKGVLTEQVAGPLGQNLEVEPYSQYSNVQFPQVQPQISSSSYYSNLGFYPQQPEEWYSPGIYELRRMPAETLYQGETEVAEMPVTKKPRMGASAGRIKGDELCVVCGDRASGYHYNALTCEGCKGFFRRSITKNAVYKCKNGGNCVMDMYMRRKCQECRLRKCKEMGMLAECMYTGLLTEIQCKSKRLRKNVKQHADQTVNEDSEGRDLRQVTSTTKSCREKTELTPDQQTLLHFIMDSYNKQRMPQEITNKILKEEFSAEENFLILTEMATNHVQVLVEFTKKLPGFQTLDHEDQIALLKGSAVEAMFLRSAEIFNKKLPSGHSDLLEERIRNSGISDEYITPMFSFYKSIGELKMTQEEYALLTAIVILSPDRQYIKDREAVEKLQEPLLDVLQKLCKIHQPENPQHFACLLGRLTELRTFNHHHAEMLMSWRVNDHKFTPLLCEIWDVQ
Sequence of Hepatocyte nuclear factor 3-beta (Homo sapiens) (Q9Y261 whole entry, looked up): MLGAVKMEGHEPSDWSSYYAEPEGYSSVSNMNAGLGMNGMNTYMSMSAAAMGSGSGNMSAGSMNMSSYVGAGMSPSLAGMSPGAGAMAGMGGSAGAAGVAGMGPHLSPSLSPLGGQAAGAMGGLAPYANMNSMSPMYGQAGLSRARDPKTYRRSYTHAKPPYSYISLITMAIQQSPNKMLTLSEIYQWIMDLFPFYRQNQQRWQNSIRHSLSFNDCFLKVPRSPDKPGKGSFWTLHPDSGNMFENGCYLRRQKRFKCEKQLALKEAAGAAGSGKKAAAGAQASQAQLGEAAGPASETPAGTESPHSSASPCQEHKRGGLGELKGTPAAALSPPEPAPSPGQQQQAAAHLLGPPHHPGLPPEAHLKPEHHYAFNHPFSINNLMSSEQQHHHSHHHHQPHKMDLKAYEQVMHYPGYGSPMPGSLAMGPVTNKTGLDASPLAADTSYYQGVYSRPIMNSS

In the case of `CCN(CC)CCOc1ccc(C(=C(Cl)c2ccccc2)c2ccccc2)cc1`, the AC50 in assay [1] was 12.8 µM (active); in [2], 17.4 µM (active); in assay [3], 7.17 µM (active); in [4], 3.89 µM (active) and 3.11 µM (active); in assay [5], 9.35 µM (active); in assay [7], 11.4 µM (active). The half-maximal activity concentration (AC50) in assay [10] is 11.9 µM (active); in assay [12] it was 6.34 µM (active); in assay [17], 17.6 µM (active); in assay [18], 9.35 µM (active); in assay [19] it was 5.65 µM (active) and 4.78 µM (active). In addition, the molecule was called inactive in assay [1], in assay [2], in assay [3], in [4], in assay [5] and in assay [6]. Moreover, the result in assay [7], in [8], in assay [9], in [10], in [11] and in [12] was inactive. Besides, the result in [13], in assay [14], in assay [15], in [16], in assay [17] and in assay [18] was inactive. Besides, the molecule was classed as inactive in [19].

Take `CCCCCCCC(=O)OC`: the result in [1], in assay [2], in [3], in assay [4], in [5] and in assay [6] was inactive. For the same molecule, the molecule was classed as inactive in assay [7], in [8], in assay [9], in assay [10], in [11] and in assay [12]. In addition, the molecule was classed as inactive in assay [13], in assay [20], in assay [14], in assay [15], in assay [16] and in assay [17]. Also, the molecule was classed as inactive in [18].

For `CC1=C(C)S(=O)(=O)CCS1(=O)=O`, the outcome in [1], in assay [4], in assay [5], in assay [7], in assay [8] and in assay [9] was inactive. Also, the result in [11], in assay [12], in assay [13], in assay [20], in assay [14] and in assay [15] was inactive. In addition, the molecule was called inactive in assay [16], in assay [17] and in assay [18]. For the same molecule, the AC50 in assay [2] is 129 µM (active); in assay [3], 143 µM (active); in assay [6], 166 µM (active); in assay [10], 100 µM (active).

The AC50 is the concentration giving half of the maximal activity seen.
